Counter-ions that a name gives are not always drawn.

The subject of this test is Danio rerio larvae (5 dpf). Put plainly: difference in startle response vs DMSO (percentage points); higher = stronger startle than DMSO. The settings on record: 10 µM; exposure time 6 h. In short, it runs like this: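 Wild-type 5 dpf zebrafish larvae in 96-well plates were given 100 µL egg water containing library compound at 10 µM final for 6 h. After 3 h of exposure, plates at 28.5 ℃ were photographed every 6 s during a 3-h programme of moving lines and 100 ms, 400Hz tones. Z-LaP Tracker (a DeepLabCut model) quantified each behaviour, averaged over 48 larvae per compound. Values are the compound mean minus the DMSO-vehicle control, in percentage points.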
On to `N=C(N)c1ccc(OCCCCCOc2ccc(C(=N)N)cc2)cc1` [Pentamidine], for which the “difference in startle response” value stood at 5.88.

As for `CC[C@@H]1C(=O)OC[C@@H]1Cc1cncn1C` [(+)-Pilocarpine (hydrochloride)], the “difference in startle response” value is -3.79.

As for `Clc1ccc2nsnc2c1NC1=NCCN1` [Tizanidine (hydrochloride)], the “difference in startle response” value is 4.3.

In the case of `C=CC[C@@H]1/C=C(\C)C[C@H](C)C[C@H](OC)[C@H]2O[C@@](O)(C(=O)C(=O)N3CCCC[C@H]3C(=O)O[C@H](/C(C)=C/[C@@H]3CC[C@@H](O)[C@H](OC)C3)[C@H](C)[C@@H](O)CC1=O)[C@H](C)C[C@@H]2OC`, the “difference in startle response” value is -6.28.

Consider `CC(C[N+](C)(C)C)OC(N)=O` (centres undefined) [Bethanechol (chloride)], for which the “difference in startle response” value is -0.356.

`Nc1ccn([C@@H]2O[C@H](CO)[C@@H](O)C2(F)F)c(=O)n1` [Gemcitabine]: the “difference in startle response” value is -0.373.

Take `C#CCN[C@@H]1CCc2ccccc21` [Rasagiline]: the “difference in startle response” value was determined as 1.96.

For `COCC(=O)Nc1c(I)c(C(=O)NCC(O)CO)c(I)c(C(=O)N(C)CC(O)CO)c1I` (centres undefined) [Iopromide], the “difference in startle response” value was -1.37.

Take `C[C@@H]1C[C@H]2[C@@H]3CCC4=CC(=O)C=C[C@]4(C)[C@@]3(Cl)[C@@H](O)C[C@]2(C)[C@@]1(OC(=O)c1ccco1)C(=O)CCl` [Mometasone Furoate]: the “difference in startle response” value was found to be 0.167.

Regarding `CC(=O)Oc1ccccc1C(=O)Nc1ncc([N+](=O)[O-])s1` [Nitazoxanide], the “difference in startle response” value is -13.9.

Consider `NC(=O)N[C@@H](CCC(=O)O)C(=O)O` [N-Carbamyl-L-Glutamic Acid], for which the “difference in startle response” value was -0.75.

In the case of `COc1ccccc1OCCNCC(O)COc1cccc2[nH]c3ccccc3c12` (centres undefined) [Carvedilol], the “difference in startle response” value was determined as 2.07.

Consider `COc1cc(C(=O)NS(=O)(=O)c2ccccc2C)ccc1Cc1cn(C)c2ccc(NC(=O)OC3CCCC3)cc12` [Zafirlukast], for which the “difference in startle response” value was -0.95.

Consider `COc1cccc2c1C(=O)c1c(O)c3c(c(O)c1C2=O)C[C@@](O)(C(C)=O)C[C@@H]3O[C@H]1C[C@H](N)[C@H](O)[C@H](C)O1` [Daunorubicin (hydrochloride)], for which the “difference in startle response” value was found to be 4.36.

With `CCc1ccc(CCOc2ccc(CC3SC(=O)NC3=O)cc2)nc1` (centres undefined) [Pioglitazone (hydrochloride)], the “difference in startle response” value is -4.66.

In the case of `CO[C@H]1C[C@@H]2CC[C@@H](C)[C@@](O)(O2)C(=O)C(=O)N2CCCC[C@H]2C(=O)O[C@H]([C@H](C)C[C@@H]2CC[C@@H](O)[C@H](OC)C2)CC(=O)[C@H](C)/C=C(\C)[C@@H](O)[C@@H](OC)C(=O)[C@H](C)C[C@H](C)/C=C/C=C/C=C/1C` [Rapamycin], the “difference in startle response” value is -2.33.

With `C#Cc1cccc(Nc2ncnc3cc(OCCOC)c(OCCOC)cc23)c1` [Erlotinib], the “difference in startle response” value was -6.74.

For `COc1cc2c(cc1OC)[C@@H](Cc1cc(OC)c(OC)c(OC)c1)[N+](C)(CCCOC(=O)CC/C=C/CCC(=O)OCCC[N+]1(C)CCc3cc(OC)c(OC)cc3[C@H]1Cc1cc(OC)c(OC)c(OC)c1)CC2` (some centres undefined) [Mivacurium (chloride)], the “difference in startle response” value was -7.63.

As to `CCOC(=O)[C@H](CCc1ccccc1)N[C@@H](C)C(=O)N1CCC[C@H]1C(=O)O` [Enalapril (maleate)], the “difference in startle response” value is 3.17.

Turning to `CCCCC[C@H](O)/C=C/[C@H]1[C@H](O)CC(=O)[C@@H]1C/C=C\CCCC(=O)O` [Prostaglandin E2], the “difference in startle response” value is -5.41.

On to `C#C[C@]1(O)CC[C@H]2[C@@H]3CCC4=Cc5oncc5C[C@]4(C)[C@H]3CC[C@@]21C` [Danazol], for which the “difference in startle response” value is -7.24.

In the case of `CN(C)CCC[C@@]1(c2ccc(F)cc2)OCc2cc(C#N)ccc21` [Escitalopram], the “difference in startle response” value was -1.37.

On to `Cc1cccc(Nc2ccccc2C(=O)O)c1C` [Mefenamic Acid], for which the “difference in startle response” value is -1.5.

With `NCC[C@H](O)C(=O)N[C@@H]1C[C@H](N)[C@@H](O[C@H]2O[C@H](CN)[C@@H](O)[C@H](O)[C@H]2O)[C@H](O)[C@H]1O[C@H]1O[C@H](CO)[C@@H](O)[C@H](N)[C@H]1O` [Amikacin], the “difference in startle response” value turned out to be 3.94.

As to `COc1cc(Nc2c(C#N)cnc3cc(OCCCN4CCN(C)CC4)c(OC)cc23)c(Cl)cc1Cl` [Bosutinib], the “difference in startle response” value amounted to 1.86.

`CC/C=C\C/C=C\C/C=C\C/C=C\C/C=C\CCCC(=O)OCC` [Eicosapentaenoic Acid ethyl ester]: the “difference in startle response” value was 2.48.

As to `Oc1ncnc2[nH]ncc12` [Allopurinol], the “difference in startle response” value is -2.34.

Regarding `CC(=O)CC(c1ccccc1)c1c(O)c2ccccc2oc1=O` (racemic) [(±)-Warfarin], the “difference in startle response” value was -1.45.

With `CC(=O)Nc1nnc(S(N)(=O)=O)s1` [Acetazolamide], the “difference in startle response” value stood at 8.72.

On to `Nc1nc2c(ncn2COC(CO)CO)c(=O)[nH]1` [Ganciclovir], for which the “difference in startle response” value was determined as 3.58.

For the molecule `NS(=O)(=O)c1cc2c(cc1Cl)NCNS2(=O)=O` [Hydrochlorothiazide], the “difference in startle response” value amounted to 3.06.

As to `CC(C)CN(C[C@@H](O)[C@H](Cc1ccccc1)NC(=O)O[C@H]1CCOC1)S(=O)(=O)c1ccc(N)cc1` [Amprenavir], the “difference in startle response” value was -6.45.

Turning to `Cc1ccc([C@@H]2O[C@H](CO)[C@@H](O)[C@H](O)[C@H]2O)cc1Cc1ccc(-c2ccc(F)cc2)s1` [Canagliflozin], the “difference in startle response” value was -3.92.

Turning to `CC(C)(C)NC(=O)[C@H]1CC[C@H]2[C@@H]3CC[C@H]4NC(=O)C=C[C@]4(C)[C@H]3CC[C@]12C` [Finasteride], the “difference in startle response” value stood at 3.35.

Turning to `CCCc1nc2c(C)cc(-c3nc4ccccc4n3C)cc2n1Cc1ccc(-c2ccccc2C(=O)O)cc1` [Telmisartan], the “difference in startle response” value is -11.8.

Consider `CC(C)(C)NC[C@H](O)COc1nsnc1N1CCOCC1` [Timolol (maleate)], for which the “difference in startle response” value was -3.72.

In the case of `O=c1[nH]cc(F)c(=O)[nH]1` [5-Fluorouracil], the “difference in startle response” value is -1.7.

For `CC1=NN(c2ccccc2)C(=O)C1`, the “difference in startle response” value is -0.112.

`N#C[C@@H]1C[C@@H]2C[C@@H]2N1C(=O)[C@@H](N)C12CC3CC(CC(O)(C3)C1)C2` [Saxagliptin (hydrochloride)]: the “difference in startle response” value was -1.75.

The values are drawn from the supplement of paper PMC10515830.
